Reference: PubChem BioAssay (NCATS)
Where “and” joins values, the source holds several entries; their conditions need not be identical. Equal entries are not always repeated. Inconclusive results are not listed. Calls of active or inactive are those of the source. The call rests on the fitted dose curve; in most records, active means well fitted inhibition curve with a large enough effect; inconclusive means small, poorly fitted or top-dose-only effect; inactive means flat fitted curve, though single readings scatter.

Legend:
[1] = test system: KB-3-1; assay: Cytotoxic Profiling of Annotated Libraries Using Quantitative High-Throughput Screening (AID 1296008); settings: Five cell lines viability, CellTiter-Glo ATP luminescence, 48-72 h; max response: stronger effect = lower value; further: potency means the concentration at half of the fitted maximal effect; on max response: on the % scale 0 is the no-effect control and ±100 the full control effect
In short: (§1)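 Compounds were pin-transferred onto cells and incubated 48 or 72 hr at 37 degree Celsius, 95% humidity. CellTiter-Glo was added, plates sat 10 min at room temperature, then ATP-coupled luminescence was imaged as the viability read-out.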

[2] = test system: NIH3T3; assay: as above; settings: Five cell lines viability, CellTiter-Glo ATP luminescence, 48-72 h; max response: stronger effect = lower value
In short: as §1

[3] = test system: CRL-7250; assay: qHTS assay to identify novel small-molecules to repurpose for Merkel cell carcinoma treatment (AID 1296009); settings: MCC and control cell lines, CellTiter-Glo viability, 72 h; at 44.8 µM (top of the series) unless noted
In short: (§2)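 Cells exposed to NPC (8-point) and MIPE (11-point) compound dilutions for 72 hr at 37 degree celsius; viability read by CellTiter-Glo luminescence, normalized to no-cell and DMSO in-plate controls.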

[4] = test system: HACAT; assay: as above; settings: MCC and control cell lines, CellTiter-Glo viability, 72 h; at 44.8 µM (top of the series) unless noted
In short: as §2

[5] = test system: NIH3T3; assay: as above; settings: MCC and control cell lines, CellTiter-Glo viability, 72 h; at 44.8 µM (top of the series) unless noted
In short: as §2

[6] = test system: HEK293T; assay: as above; settings: MCC and control cell lines, CellTiter-Glo viability, 72 h; at 44.8 µM (top of the series) unless noted
In short: as §2
Further: nearly all actives have a fitted effect of over 60% in size.

O=C1C[C@@H]2OCC=C3CN4CC[C@]56c7ccccc7N1[C@H]5[C@H]2[C@H]3C[C@H]46
inactive: max response [1] -9.91% | outcome [1] | max response [2] 3.86% | outcome [3] | outcome [4]

CC(C)(C)c1cc(C(C)(C)C)c2c(c1)C(O)(C(F)(F)F)C(=O)O2 (centres undefined)
inactive: outcome [1] | outcome [2] | outcome [3] | outcome [4] | outcome [5]

CC[C@H]1CN2CC[C@H]1C[C@H]2[C@H](O)c1ccnc2ccc(OC)cc12
inactive: max response [1] 0.288% | outcome [2] | outcome [3] | outcome [4] | outcome [5]

C[C@@]1(C(=O)O)CC[C@]2(C)CC[C@]3(C)C4=CC(=O)c5cc(O)c(O)cc5[C@]4(C)CC[C@@]3(C)[C@@H]2C1
inactive: outcome [1] | outcome [2] | outcome [3] inactive [at 17.4 µM] | outcome [4] inactive [at 17.4 µM] | outcome [5] inactive [at 17.4 µM]

C/C=C(\C)C(=O)OC1CC2C(C)(C)OC(=O)CC(OC(C)=O)C2(C)C2CC(OC(=O)C(C)C)C3(C)C(c4ccoc4)CC4OC43C12C (centres undefined)
inactive: max response [1] 7.39% | max response [2] 0.059% | outcome [3] inactive [at 17.4 µM] | outcome [4] inactive [at 17.4 µM]

Cc1cc(C(=O)CN2CCCC2)c(C)n1-c1ccc(F)cc1
inactive: max response [1] 2.15% and -9.06% | max response [2] 1.34% and -18.5%

O=C(N1CCOCC1)N1CCN(c2ccc(Cl)cc2)CC1
inactive: max response [1] 6.75% | outcome [2] | outcome [3] | outcome [4] | outcome [5]

CC1=C2C(=O)C3[C@@H](CC=C4C[C@@H](O)CC[C@@]43C)[C@@H]2CC[C@]12O[C@@H]1C[C@H](C)CN[C@H]1[C@H]2C (some centres undefined)
inactive: outcome [1] | outcome [2] | outcome [3] inactive [at 17.4 µM] | outcome [4] inactive [at 17.4 µM] | outcome [5] inactive [at 17.4 µM]

OCCCCC#Cc1cncc(OC[C@@H]2CCN2)c1
inactive: max response [1] -3.78% | outcome [2] | outcome [3] | outcome [4] | outcome [5]

CC(C)C1(OO)C=C2C(=O)CC3C(C)(C(=O)O)CCCC3(C)C2CC1 (centres undefined)
inactive: max response [1] 7.41% | outcome [2] | outcome [4] | outcome [5]

CN1[C@H]2C[C@H](OC(=O)[C@H](CO)c3ccccc3)C[C@@H]1[C@@H](O)C2
inactive: max response [1] 1.1% | outcome [2] | outcome [4] | outcome [6] | outcome [5]

N#C[C@@H](O[C@@H]1O[C@H](CO[C@@H]2O[C@H](CO)[C@@H](O)[C@H](O)[C@H]2O)[C@@H](O)[C@H](O)[C@H]1O)c1ccccc1
inactive: max response [1] 5.22% | outcome [2] | outcome [4] inactive [at 17.4 µM] | outcome [5] inactive [at 17.4 µM]

C=CC(C)(O)CC/C=C(\C)C(=O)O[C@H]1[C@H](O)[C@@H](CO)O[C@@H](OC(=O)[C@]23CCC(C)(C)CC2C2=CCC4[C@@]5(C)CC[C@H](O[C@@H]6O[C@H](CO[C@@H]7OC[C@H](O)[C@H](O)[C@H]7O[C@@H]7OC[C@@H](O)[C@H](O)[C@H]7O)[C@@H](O)[C@H](O)[C@H]6O)C(C)(C)C5CC[C@@]4(C)[C@]2(C)CC3)[C@@H]1OC1OC(C)C(O[C@@H]2OC[C@@H](O)[C@H](O[C@@H]3OC[C@@H](O)[C@H](O)[C@H]3O)[C@H]2O)C(O)C1O (some centres undefined)
inactive: max response [1] -0.269% | outcome [2] | outcome [4] inactive [at 9.27 µM] | outcome [5] inactive [at 9.27 µM]

CCN1C[C@]2(OC(=O)c3ccccc3NC(C)=O)CC[C@H](OC)[C@@]34[C@@H]2C[C@@H]([C@@H]13)[C@@]1(O)C[C@H](OC)[C@H]2C[C@@H]4[C@]1(O)[C@H]2OC
inactive: max response [1] 6.81% | outcome [2] | outcome [4] | outcome [5]

C=C(C)[C@H]1O[C@H]2CC[C@@]3(C)[C@@](O)(CC[C@H]4[C@@H]5OC(C)(C)[C@H]6C[C@@H]7C(=C)Cc8c(Cl)cc9[nH]c(c5c9c8[C@@]76O)[C@@]43C)[C@]23O[C@@H]3[C@H]1O
inactive: outcome [1] | max response [2] -2.87% | outcome [6] inactive [at 17.4 µM]

C[C@H]1O[C@@H](O[C@H]2C[C@@H](O)[C@]3(CO)C4C(CC[C@]3(O)C2)[C@@]2(O)CC[C@H](C3=CC(=O)OC3)[C@@]2(C)C[C@H]4O)[C@@H](O)[C@@H](O)[C@H]1O (some centres undefined)
active: Potency [1] 432 nM
inactive: outcome [2] | outcome [5] inactive [at 17.4 µM]

CN1C(=O)c2ccccc2NC(=O)C1Cc1ccccc1 (centres undefined)
inactive: max response [1] 3.82% | max response [2] -1.81% | outcome [6]

CN1C(=O)c2ccccc2NC(=O)[C@]12O[C@@H]2c1ccccc1
inactive: max response [1] 8.97% | max response [2] -7.39% | outcome [6]
